In PubChem BioAssay (EPA / NIEHS) one finds outcome and AC50 data, which are given here for 19 molecules.

Results filed as inconclusive are left out. Activity calls are given as the source filed them. How the source made its calls: active means hit-call score of the fitted dose curve at least 0.9, where 1 is the maximum; inconclusive means response in the unintended direction; inactive means score below 0.9.

Chain of human AKT serine/threonine Kinase 1 (AKT1), AKT1 (gene 207) (P31749 whole entry, looked up): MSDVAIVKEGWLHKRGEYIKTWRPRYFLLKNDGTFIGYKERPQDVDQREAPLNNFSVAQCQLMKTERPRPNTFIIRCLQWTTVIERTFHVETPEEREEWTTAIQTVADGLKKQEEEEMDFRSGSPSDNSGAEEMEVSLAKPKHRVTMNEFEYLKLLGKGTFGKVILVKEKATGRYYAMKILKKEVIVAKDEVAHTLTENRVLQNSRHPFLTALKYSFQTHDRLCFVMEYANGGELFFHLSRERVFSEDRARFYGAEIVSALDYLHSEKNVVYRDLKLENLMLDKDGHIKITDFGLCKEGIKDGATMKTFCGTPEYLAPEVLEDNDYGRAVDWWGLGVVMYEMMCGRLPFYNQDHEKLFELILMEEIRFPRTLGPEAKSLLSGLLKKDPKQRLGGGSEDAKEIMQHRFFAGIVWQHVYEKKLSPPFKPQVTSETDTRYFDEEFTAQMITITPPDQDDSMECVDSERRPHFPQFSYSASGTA

The first assay concerns the target human AKT serine/threonine Kinase 1 (AKT1), AKT1 (gene 207) (UniProt P31749). In words: NVS_ENZ_hAKT1: NovaScreen (NVS) Enzymatic Assay for human AKT serine/threonine Kinase 1 (AKT1) (AID 2283138). The method in brief:
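A biochemical assay with recombinant enzyme and specific substrate, read by fluorescence intensity with mobility-shift separation 1 hour after dosing. Actives from 25 uM duplicate screening were titrated up to 50 uM against DMSO baseline.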
`CC(C)CC(C)(O)C#CC(C)(O)CC(C)C` (configuration not stated): the outcome was inactive.

Turning to `O=C(O)c1cccc(Oc2ccccc2)c1`, the call was inactive. Usually AC50 stands for the concentration at which the activity in the assay is half-maximal. Take `NC(=O)NO`: the concentration at half-maximal activity (AC50) was 16.5 µM (active). As for `O=C(O)c1cc(N=Nc2ccc(S(=O)(=O)Nc3ccccn3)cc2)ccc1O`, the result was inactive. Take `Cn1cnc([N+](=O)[O-])c1Sc1ncnc2nc[nH]c12`: the molecule was classed as inactive. Still for that read-out and setting: the entry for `CCOCCOCCOCCO` is “inactive”.

In a further assay the target is human Beta-secretase (BACE), BACE1 (gene 23621) (UniProt P56817). As to the kind of experiment: NVS_ENZ_hBACE: NovaScreen (NVS) Enzymatic Assay for human Beta-secretase (BACE) (AID 2283140).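 Further: hits are inhibitors that reduce fluorescent substrate signal versus DMSO.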 In a few lines: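 Enzyme activity of SF9-produced BACE1 is measured cell-free by fluorescence, 1 hour post dosing, normalised to DMSO. Screening used 25 uM in duplicate, with concentration-response follow-up for actives.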
Chain of human Beta-secretase (BACE), BACE1 (gene 23621) (P56817 whole entry, looked up): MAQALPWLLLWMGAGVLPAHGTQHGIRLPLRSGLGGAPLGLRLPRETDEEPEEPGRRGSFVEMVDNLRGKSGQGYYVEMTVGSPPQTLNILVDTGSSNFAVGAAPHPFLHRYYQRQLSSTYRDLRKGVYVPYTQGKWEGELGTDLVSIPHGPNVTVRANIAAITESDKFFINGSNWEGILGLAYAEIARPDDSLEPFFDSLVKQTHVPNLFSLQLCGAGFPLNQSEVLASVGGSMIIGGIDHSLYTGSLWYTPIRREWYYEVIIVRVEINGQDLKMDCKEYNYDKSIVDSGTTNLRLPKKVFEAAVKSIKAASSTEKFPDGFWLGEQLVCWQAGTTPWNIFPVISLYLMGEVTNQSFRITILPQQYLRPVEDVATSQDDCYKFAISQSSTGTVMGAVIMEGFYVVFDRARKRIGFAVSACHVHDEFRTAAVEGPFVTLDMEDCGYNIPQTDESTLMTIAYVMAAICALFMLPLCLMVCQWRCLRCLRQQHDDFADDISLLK
As for `O=C1CCC(N2C(=O)c3ccccc3C2=O)C(=O)N1` (configuration not stated), the call was inactive. For the molecule `Cc1c(-c2cccnc2)c2ccccc2n1CCCCC(=O)O`, the outcome was inactive.

With `Nc1nc2ncc(CNc3ccc(C(=O)N[C@@H](CCC(=O)O)C(=O)O)cc3)nc2c(=O)[nH]1`, the call was inactive. As to `CNCc1ccc(NC(=O)c2c[nH]c3c2C(=O)CCC3)cc1`, the result was inactive. As for `CCOc1cccc(-n2cc(C(=O)N3CCN(c4cc(C(=O)O)c5ccccc5c4)CC3)nc2-c2ccc(C)cc2)c1`, the half-maximal activity concentration (AC50) is 10.5 µM (active).

A further assay deals with human AKT serine/threonine Kinase 2 (AKT2), AKT2 (gene 208) (UniProt P31751). As to the kind of experiment: NVS_ENZ_hAKT2: NovaScreen (NVS) Enzymatic Assay for human AKT serine/threonine Kinase 2 (AKT2) (AID 2283141). In a few lines: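 Cell-free fluorescence/electrophoretic mobility shift readout of recombinant human AKT2 activity, 1 h after chemical dosing. Duplicate primary screen at 25 uM, then singleton concentration-response up to 50 uM; loss of signal versus DMSO baseline.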
Chain of human AKT serine/threonine Kinase 2 (AKT2), AKT2 (gene 208) (P31751 whole entry, looked up): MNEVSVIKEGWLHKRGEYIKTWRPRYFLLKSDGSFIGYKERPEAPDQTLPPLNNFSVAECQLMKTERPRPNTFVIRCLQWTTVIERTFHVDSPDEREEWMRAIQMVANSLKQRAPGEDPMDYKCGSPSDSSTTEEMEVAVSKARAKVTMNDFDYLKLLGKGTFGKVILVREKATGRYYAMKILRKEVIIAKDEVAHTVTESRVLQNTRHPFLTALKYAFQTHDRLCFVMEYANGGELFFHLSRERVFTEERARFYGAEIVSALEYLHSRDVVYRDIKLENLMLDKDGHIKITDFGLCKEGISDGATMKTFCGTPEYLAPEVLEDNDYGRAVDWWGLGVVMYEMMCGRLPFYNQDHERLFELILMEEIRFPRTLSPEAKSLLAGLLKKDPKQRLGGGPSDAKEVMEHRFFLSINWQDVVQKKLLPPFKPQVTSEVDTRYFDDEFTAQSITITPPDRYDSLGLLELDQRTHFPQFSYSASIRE
Regarding `CC(C)CCCCCCCOC(=O)CCCCC(=O)OCCCCCCCC(C)C`, the call was inactive. For `CC[C@H](C)C(=O)O[C@H]1C[C@@H](C)C=C2C=C[C@H](C)[C@H](CC[C@@H]3C[C@@H](O)CC(=O)O3)[C@H]21`, the outcome was inactive.

On to `Cn1cnc([N+](=O)[O-])c1Sc1ncnc2nc[nH]c12`, for which the molecule was classed as inactive.

The next assay has as its target CDK2 (gene 1017) (UniProt P24941). In words: NVS_ENZ_hCDK2: NovaScreen (NVS) Enzymatic Assay for human Cyclin-Cependent Kinase 2 (CDK2) (AID 2283144). The method in brief:
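Compounds screened in duplicate at 25 uM, then in singleton concentration-response to a maximum of 50 uM, against recombinant CDK2; kinase activity read 1 hr after dosing by fluorescence with mobility-shift separation of substrate and product.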
Take `COc1ccc2sc(C(=O)Nc3nnn[nH]3)c(OC(C)C)c2c1`: the concentration at half-maximal activity (AC50) was 10.1 µM (active). As to `O=C(O)c1cc(N=Nc2ccc(S(=O)(=O)Nc3ccccn3)cc2)ccc1O`, the molecule was called inactive. With `C=CCCCCCCCCC(=O)O`, the outcome was inactive.

The target of another assay is human Caspase 8 (CASP8), CASP8 (gene 841) (UniProt Q14790). As to the kind of experiment: NVS_ENZ_hCASP8: NovaScreen (NVS) Enzymatic Assay for human Caspase 8 (CASP8) (AID 2283146). In a few lines: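 The primary screen tested compounds in duplicate at a single 25 uM concentration, with actives followed up in concentration series. Activity of recombinant (E. coli) protease was measured by fluorescence 1 h post-dose, as signal loss against DMSO.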
Chain of human Caspase 8 (CASP8), CASP8 (gene 841) (Q14790 whole entry, looked up): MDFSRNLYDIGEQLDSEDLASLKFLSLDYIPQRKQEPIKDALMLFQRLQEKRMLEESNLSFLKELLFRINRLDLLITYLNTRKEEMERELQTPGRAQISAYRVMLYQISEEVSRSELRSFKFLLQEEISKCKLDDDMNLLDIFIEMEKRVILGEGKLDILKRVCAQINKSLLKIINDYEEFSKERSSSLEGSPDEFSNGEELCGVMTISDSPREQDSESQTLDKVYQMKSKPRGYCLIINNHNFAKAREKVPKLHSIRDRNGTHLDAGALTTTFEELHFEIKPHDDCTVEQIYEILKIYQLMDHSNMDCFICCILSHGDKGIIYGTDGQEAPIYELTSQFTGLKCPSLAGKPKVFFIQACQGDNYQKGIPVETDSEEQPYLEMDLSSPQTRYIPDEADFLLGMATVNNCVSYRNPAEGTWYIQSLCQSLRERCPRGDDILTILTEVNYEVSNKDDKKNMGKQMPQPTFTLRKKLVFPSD
`CCNc1ccccc1`: the outcome was inactive. Same read-out and setting: the entry for `CC[C@H](C)C(=O)O[C@H]1C[C@@H](C)C=C2C=C[C@H](C)[C@H](CC[C@@H]3C[C@@H](O)CC(=O)O3)[C@H]21` is “inactive”. `COCCOCCOCCOC`: the call was inactive. On to `Cc1ccc(C)c(O)c1`, for which the molecule was called inactive. Turning to `CC(C)CCO`, the call was inactive.
